Data from PubChem BioAssay (Tox21).
Records with an inconclusive call do not appear. The source made the active and inactive calls. Unless noted, calls follow the shape of the dose curve; as a rule, active = well fitted curve in the direction sought with a large enough effect in the repeat runs; inconclusive = weak or mixed curves; inactive = no such curve, though single readings can be large; an effect the other way counts as inactive or inconclusive.

Assays:
[1] = qHTS assay for small molecules that induce genotoxicity in human embryonic kidney cells expressing luciferase-tagged ATAD5 (AID 651632); also: nearly all actives have a fitted effect of over 15% in size
In short: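 Quantitative HTS in HEK293T expressing luciferase-tagged ATAD5, whose levels rise upon DNA damage. Exposure ran 16 hr at 37C and 5% CO2, with luminescence read 30 min after Amplite addition at room temperature.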

[2] = qHTS assay for small molecules that induce genotoxicity in human embryonic kidney cells expressing luciferase-tagged ATAD5 - cell viability (AID 651634; calls by dose curve; also: nearly all actives have a fitted effect of over 25% in size; also: potency is read from the fitted curve at half-maximal effect)
In short: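 After 15.5 hr incubation with compound at 37C, 5% CO2, HEK293T ATAD5-luciferase cells received CellTiter-Fluor reagent; fluorescence intensity was quantified following 30 min at 37C.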

[3] = qHTS assay for small molecule disruptors of the mitochondrial membrane potential - cell viability (AID 720634; calls by dose curve; also: nearly all actives have a fitted effect of over 20% in size; also: potency is read from the fitted curve at half-maximal effect)
In short: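 ATP-based luminescent viability readout (CellTiter-Glo, 30 min, room temperature) in HepG2 cells multiplexed with the m-MPI membrane potential dye; compound exposure lasted 1 hr at 37 C.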

[4] = qHTS assay for small molecule disruptors of the mitochondrial membrane potential (AID 720635); also: potency is read from the fitted curve at half-maximal effect
In short: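 Mitochondrial membrane potential tracked with Mito-MPS dye, red aggregates (ex 540/em 590 nm) against green monomers (ex 490/em 535 nm). Compound treatment 1 hr at 37C, dye 30 min in HepG2.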

[5] = qHTS assay to test for compound auto fluorescence at 590 nm (red) in HepG2 cells (AID 720674)
In short: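 Red autofluorescence (Ex/Em 540/590 nm, Rose Bengal sodium equivalents) was measured in HepG2 cells, 2,000 per well in MEM plus 10% FBS, plated overnight at 37 C. Readings were taken 1 hr after adding 23 nL compound or DMSO, at 37 C and 5% CO2.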

[6] = qHTS assay to test for compound auto fluorescence at 535 nm (green) in HepG2 cells (AID 720675)
[7] = qHTS assay to test for compound auto fluorescence at 460 nm (blue) in HEK293 cells (AID 720678)
In short: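 Triamterene serves as the blue fluorophore standard. Compound signal at 405/460 nm is read in HEK293 wells (2,000 cells, 10% dialyzed FBS) after overnight treatment at 37C.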

[8] = qHTS assay to test for compound auto fluorescence at 590 nm (red) in HEK293 cells (AID 720679)
In short: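 We plated HEK293 cells in 10% dialyzed FBS medium, let them adhere for 4-5 hr, then added 23 nL compound. Overnight at 37C and 5% CO2 preceded fluorescence measurement at 540/590nm.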

[9] = qHTS assay to test for compound auto fluorescence at 535 nm (green) in HEK293 cells (AID 720680)
[10] = qHTS assay to test for compound auto fluorescence at 460 nm (blue) in HEK293 cell free culture (AID 720681)
In short: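 Blue fluorescence (Ex 405/Em 460 nm, triamterene-equivalent) was read immediately after pin transfer of compound or DMSO into medium (DMEM, 10% FBS) without cells.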

[11] = qHTS assay to test for compound auto fluorescence at 590 nm (red) in HEK293 cell free culture (AID 720683)
In short: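 Red-channel autofluorescence of compounds in culture medium (DMEM, 10% FBS), no cells, measured at 540/590 nm. Rose Bengal sodium is the reference fluorophore for equivalence.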

[12] = qHTS assay to test for compound auto fluorescence at 590 nm (red) in HepG2 cell free culture (AID 720684)
In short: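 Cell-free; medium MEM + 10% FBS; compound or DMSO added by pintool; read Ex 540/Em 590 nm; Rose Bengal sodium as red reference fluorophore.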

[13] = qHTS assay to test for compound auto fluorescence at 460 nm (blue) in HepG2 cell free culture (AID 720685)
In short: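 Cell-free plates of MEM plus 10% FBS received 23 nL compound or DMSO vehicle; blue-channel (405/460 nm) intensity scored against triamterene as reference fluorophore.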

[14] = qHTS assay to test for compound auto fluorescence at 535 nm (green) in HepG2 cell free culture (AID 720686)
[15] = qHTS assay to test for compound auto fluorescence at 460 nm (blue) in HepG2 cells (AID 720687)
In short: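 Blue-channel autofluorescence (Ex/Em 405/460 nm, triamterene-equivalent) was measured after 1 hr compound exposure at 37 C, 5% CO2. Cells were HepG2, plated overnight at 37 C in MEM plus 10% FBS.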

[16] = biological target: Glucocorticoid receptor (Homo sapiens) (UniProt P04150); experiment: qHTS assay to identify small molecule agonists of the glucocorticoid receptor (GR) signaling pathway (AID 720691; active = well fitted activation curve with a large enough effect in the signal ratio in the repeat runs, not every such curve was filed as active; the % refers to the signal ratio); conditions: GR-bla HeLa, beta-lactamase reporter ratio, 18 h; activation: at 62.4 µM (top of the series)
In short: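 Cells: GR-bla HeLa, endogenous GR with stably integrated GRE-beta-lactamase reporter. Treatment 18 h, 37 C, compounds delivered in DMSO. Detection via LiveBLAzer B/G FRET substrate, 2 h RT, fluorescence intensity.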

[17] = biological target: Glucocorticoid receptor (Homo sapiens) (UniProt P04150); experiment: qHTS assay to identify small molecule antagonists of the glucocorticoid receptor (GR) signaling pathway (AID 720692; active = well fitted inhibition curve with a large enough effect in the signal ratio in the repeat runs, not every such curve was filed as active; the % refers to the signal ratio; also: potency is read from the fitted curve at half-maximal effect)
In short: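 Quantitative HTS in antagonist format: HeLa cells expressing endogenous GR and a stably integrated GRE-bla reporter, stimulated with 5 nM dexamethasone (final) alongside test compounds for 18 h.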

[18] = qHTS assay to test for compound auto fluorescence at 535 nm (green) in HEK293 cell free culture (AID 720682)
In short: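 Intrinsic compound fluorescence is measured in culture medium containing 10% FBS, with excitation at 485 nm and detection at 535 nm, referenced to fluorescein.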

[19] = qHTS assay for small molecule agonists of the p53 signaling pathway - cell viability (AID 651633; calls by dose curve; also: nearly all actives have a fitted effect of over 30% in size; also: potency is read from the fitted curve at half-maximal effect)
In short: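 Viability counter-read: CellTiter-Glo luminescence (30 min, room temperature) in the same p53RE-bla plates. These plates had been exposed to compounds for 16 h at 37 C.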

Measured: Potency

Chain of Glucocorticoid receptor (Homo sapiens) (P04150 whole entry, looked up): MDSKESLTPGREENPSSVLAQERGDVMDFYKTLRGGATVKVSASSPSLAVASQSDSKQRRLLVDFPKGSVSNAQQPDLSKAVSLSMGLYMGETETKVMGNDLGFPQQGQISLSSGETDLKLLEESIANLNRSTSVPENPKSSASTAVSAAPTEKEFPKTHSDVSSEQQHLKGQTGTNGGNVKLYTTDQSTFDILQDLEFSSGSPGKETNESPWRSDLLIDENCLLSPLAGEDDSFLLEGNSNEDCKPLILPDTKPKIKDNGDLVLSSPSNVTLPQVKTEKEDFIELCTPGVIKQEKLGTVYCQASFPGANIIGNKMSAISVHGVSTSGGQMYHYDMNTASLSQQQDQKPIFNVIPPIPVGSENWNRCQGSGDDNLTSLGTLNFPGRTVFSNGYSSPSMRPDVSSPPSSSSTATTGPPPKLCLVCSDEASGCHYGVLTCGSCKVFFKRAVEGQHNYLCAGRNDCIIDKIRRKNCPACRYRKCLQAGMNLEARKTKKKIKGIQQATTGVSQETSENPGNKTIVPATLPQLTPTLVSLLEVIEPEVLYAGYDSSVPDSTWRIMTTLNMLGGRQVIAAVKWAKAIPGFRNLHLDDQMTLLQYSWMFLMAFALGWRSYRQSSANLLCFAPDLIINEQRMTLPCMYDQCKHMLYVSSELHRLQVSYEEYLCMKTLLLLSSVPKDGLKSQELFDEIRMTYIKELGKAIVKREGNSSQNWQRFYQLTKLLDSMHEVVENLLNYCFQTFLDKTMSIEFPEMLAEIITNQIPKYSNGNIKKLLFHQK

CN(C)CCc1c[nH]c2ccccc12
not listed: [18] | [19]
inactive: all other assays above

Cc1ccccc1OP(=O)(Oc1ccccc1C)Oc1ccccc1C
active: [3] 9.73 µM | [4] 17.3 µM | [17] 27.6 µM
not listed: [19]
inactive: all other assays above

CC(=O)[O][Sn]([c]1ccccc1)([c]1ccccc1)[c]1ccccc1
active: [19] 3.44 µM | [2] 0.122 µM | [3] 15.4 µM | [4] 0.077 µM
not listed: [1] | [5] | [7] | [16] | [17] | [18]
inactive: all other assays above

O=[N+]([O-])c1ccc(CCl)cc1
not listed: [1]
inactive: all other assays above

CC(C)C(Nc1ccc(C(F)(F)F)cc1Cl)C(=O)OC(C#N)c1cccc(Oc2ccccc2)c1 (centres undefined)
active: [4] 49 µM
not listed: [1] | [3] | [16] | [17]
inactive: all other assays above

Oc1ccc2[nH]cc(CCCCN3CC=C(c4ccccc4)CC3)c2c1
not listed: [1] | [4] | [17]
inactive: all other assays above

CCNS(=O)(=O)C(F)(F)C(F)(F)C(F)(F)C(F)(F)C(F)(F)C(F)(F)C(F)(F)C(F)(F)F
active: [4] 1.85 µM
not listed: [2] | [3] | [16] | [17]
inactive: all other assays above

CCOP(=S)(OCC)SC(CCl)N1C(=O)c2ccccc2C1=O (centres undefined)
not listed: [2] | [3] | [4] | [16] | [17]
inactive: all other assays above

c1ccc(Nc2ccc(Nc3ccccc3)cc2)cc1
active: [3] 24.2 µM | [4] 8.6 µM
not listed: [5] | [7] | [17] | [19]
inactive: all other assays above

CSC(C)(C)/C=N/O
not listed: [19]
inactive: all other assays above

Nc1c(Cl)c(Cl)c(Cl)c(Cl)c1Cl
not listed: [2] | [3] | [4] | [7] | [10] | [16] | [17]
inactive: all other assays above

N#CSCc1ccccc1
not listed: [1] | [4] | [17]
inactive: all other assays above

COP(=O)(OC)O/C(=C\Cl)c1cc(Cl)c(Cl)cc1Cl
not listed: [2] | [3] | [4] | [16] | [17]
inactive: all other assays above

Clc1ccc(C(Cl)(Cl)Cl)cc1Cl
active: [4] 59.8 µM
not listed: [2] | [17] | [19]
inactive: all other assays above

Cc1c([N+](=O)[O-])c(C)c([N+](=O)[O-])c(C(C)(C)C)c1[N+](=O)[O-]
active: [4] 15.4 µM
not listed: [1] | [7] | [18]
inactive: all other assays above

CC(C)=CC1C(C(=O)OC(C#N)c2cccc(Oc3ccccc3)c2)C1(C)C (centres undefined)
not listed: [4] | [17] | [19]
inactive: all other assays above
